# BoNT-F LC inh: blocks Botulinum neurotoxin F light chain protease | Multiplex microsphere protease cleavage assay, flow cytometry | inhibition, % at 10 µM | hit rate 0.22% among 360,000 | AID 588497; in the data active means inhibition above about 35%, passing the limit was not always enough; inconclusive means no clear call, values can overlap the other calls; further: plate controls were buffer without enzyme for full effect and enzyme alone for no effect
# Anthrax LF prot: blocks Bacillus anthracis lethal factor protease. P15917. multiplex microsphere protease cleavage assay, LF. inhibition, % at 10 µM. hit rate 0.12% among 360,000. AID 588501; further: plate controls were buffer without enzyme for full effect and enzyme alone for no effect
# Autofluor counter: flagged as autofluorescent in microsphere protease counterscreen; hit rate 3.1% among 360,000; fluorescence intensity (test concentration not listed); compound autofluorescence counterscreen, microsphere flow cytometry; active compounds read high; in the data active means fluorescence intensity above about 16000; inconclusive means no clear call, values can overlap the other calls
# GDH-TPI counter-1: counter-screen for M. tuberculosis FBA inhibitors: GDH-TPI coupled enzymes. GDH-TPI coupled enzyme counterscreen, NADH absorbance. inhibition, % at 4.8 µM. hit rate 1.2% among 360,000. AID 588335; in the data active means inhibition above about 30%;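 further: 0% = DMSO wells and 100% = wells lacking the enzyme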
# Mtb FBA inh: inhibits M. tuberculosis FBA enzyme. purified M. tuberculosis FBA, fluorescence read-out. P9WQA3. inhibition, % at 1 µM. hit rate 2.3% among 360,000. AID 588726; in the data active means inhibition above about 27%;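 further: 0% = vehicle and 100% = reference inhibitor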
# Target sequence (P9WQA3 whole entry, looked up): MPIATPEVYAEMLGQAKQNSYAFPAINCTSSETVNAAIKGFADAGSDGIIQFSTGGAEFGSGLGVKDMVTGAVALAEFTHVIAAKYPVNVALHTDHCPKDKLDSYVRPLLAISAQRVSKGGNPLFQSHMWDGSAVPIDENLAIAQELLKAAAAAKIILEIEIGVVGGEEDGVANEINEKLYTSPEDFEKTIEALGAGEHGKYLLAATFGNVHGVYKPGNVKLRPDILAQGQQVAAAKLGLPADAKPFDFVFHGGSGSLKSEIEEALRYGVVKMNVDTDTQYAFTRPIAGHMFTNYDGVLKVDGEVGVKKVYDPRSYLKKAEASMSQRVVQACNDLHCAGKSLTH
# BoNT A protease: BoNT A light chain protease inhibition | multiplex microsphere protease substrate cleavage, flow cytometry | hit rate 0.17% among 360,000 | inhibition, % at 10 µM | AID 588499; further: plate controls were buffer without enzyme for full effect and enzyme alone for no effect
# Mtb FBA inh conf: Mtb FBA inhibition, confirmed; shares compounds with Mtb FBA inh; hit rate 78% among 5,600; purified M. tuberculosis FBA, fluorescence read-out; AID 651616; inhibition, % at 1 µM; in the data active means inhibition above about 27%;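 further: 0% = vehicle wells and 100% = reference inhibitor wells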
# GDH-TPI counter-2: counter-screen for M. tuberculosis FBA inhibitors: GDH-TPI coupled enzyme inhibition; hit rate 81% among 5,600; GDH-TPI coupled enzyme counterscreen, fluorescence; shares compounds with Mtb FBA inh; inhibition, % at 1 µM; in the data active means inhibition above about 10%
# GDH-TPI DR: GDH-TPI dose response counter-screen for Mtb FBA | shares compounds with Mtb FBA inh | GDH-TPI coupled enzyme assay, fluorescence, artifact counterscreen | IC50, µM | hit rate 79% among 170; call rule not given here
# Numbers without * were called inactive; ? = inconclusive; . = no result given; + = active, no number. The list is not random: actives were taken first. Their share in the collection is about 6.6%. Unless noted, no stated cut-off is given here; in the data, active means inhibition above about 30%; inconclusive means no clear call, values can overlap the other calls; inactive means below that.
SMILES,BoNT-F LC inh,Anthrax LF prot,Autofluor counter,GDH-TPI counter-1,Mtb FBA inh,BoNT A protease,Mtb FBA inh conf,GDH-TPI counter-2,others
N#Cc1nc(-c2ccco2)oc1NCCCn1ccnc1,-1,-1,3112,2,60*,0,121*,93*,
CCCOc1ccc(-c2nc(C#N)c(N3CCN(CC)CC3)o2)cc1,6,-6,2702,4,44*,0,+,+,
COc1ccc(CCNc2ncnc3c2[nH]c2cc(OC)c(OC)cc23)cc1OC,.,.,.,23,68*,.,112*,101*,
c1ccc(C2=Nn3c(nnc3-c3ccncc3)SC2)cc1,2,-2,2683,0,2,0,.,.,
CCc1nnc(NC(=O)CSc2ccc(-c3ccccc3OC)nn2)s1,0,2,3747,2,1,0,.,.,
COc1ccc(C(=O)C2CCN(CC(=O)Nc3ccc(C)cc3)CC2)cc1,-9,-11,3107,5,-3,-7,.,.,
CC(C)CC(=O)Nc1cccc(-c2nc3ncccc3o2)c1,25,-8,3463,-4,32*,2,0,-3,
FC(F)(F)c1nc2ccccc2n2c(-c3ccc(Cl)cc3)nnc12,-2,-3,2717,2,61*,0,6,0,
CC1SCCN1S(=O)(=O)c1ccc2ccccc2c1 (centres undefined),11,-3,4501,-1,5,2,.,.,
Cc1ccc(-n2c(C)cc(/C=N/NC(=O)Cn3c4ccccc4c(=O)c4ccccc43)c2C)cc1,24,0,2432,12,74*,2,133*,119*,
Nc1c(NCCN2CCOCC2)c2ccccc2oc1=O,2,-5,3228,3,4,0,.,.,
O=C(COC(=O)c1cccc(S(=O)(=O)N2CCOCC2)c1)Nc1ncc(C(F)(F)F)cc1Cl,8,7,8683,5,4,1,.,.,
Cc1c(C)c2ccc(OCC(=O)NCCCn3ccnc3)c(C)c2oc1=O,-1,2,5145,4,43*,0,153*,126*,
C/C(=N\NC(=O)CC(C)C)c1ccc(N2CCCCC2)cc1,-2,2,10795,17,-2,2,.,.,
CC(=O)N1N=C(c2cccc(NS(C)(=O)=O)c2)CC1c1ccc2c(c1)OCO2 (centres undefined),?,6,4227,4,-2,0,.,.,
COc1cc(-n2c(N)c(C(=O)NCc3ccco3)c3nc4ccccc4nc32)cc(OC)c1OC,-1,-1,2640,12,14,2,.,.,
CCOC(=O)Cc1c(C)nc2c(-c3ccccc3)c(-c3ccccc3)[nH]n2c1=O,4,-1,16109,16,72*,?,58*,41*,
Cc1cc(N2O[C@H]3C=C[C@@H]2C3)no1,6,-2,3352,-5,-1,0,.,.,
CCC(=O)Oc1ccc2c(C)cc(=O)oc2c1C,?,-2,4878,4,39*,-1,94*,95*,
CC(=O)N1CCC2(CC1)CC(=O)c1cc(OCC(=O)NCc3ccc(C)cc3)ccc1O2,2,-2,11150,3,51*,0,-6,-4,
COc1cccc(C=Nc2ccccc2C(=O)Nc2ccccc2)c1O,-6,-4,2385,3,30*,0,129*,107*,
Cc1cc(OCC(=O)NCCN2CCOCC2)cc(C)c1Br,3,2,3362,1,1,0,.,.,
COc1ccc2cc3cc(C(=O)N4CCN(C5CCCCC5)CC4)oc3nc2c1,3,-4,5799,9,50*,-1,23,5,GDH-TPI DR=1.7*
COc1ccc(CCNC(=O)CN2C(=O)NC(c3ccccc3)(c3ccccc3)C2=O)cc1,-9,0,2959,11,0,0,.,.,
CCN(CC)CCNC(=O)c1ccc(NC(=O)c2c(C)nn(-c3ccc(F)cc3)c2Cl)cc1,9,-7,3890,4,-1,0,.,.,
O=C1Nc2ccc(S(=O)(=O)N(CCO)CCO)c3cccc1c23,-16,-1,3165,8,32*,1,0,-5,

# Bioassay records deposited in PubChem by several laboratories.
